Test systems include HCT-15 colon; HT29 colon; SNB-75 CNS; SNB-19 CNS; U251 CNS; PC-3 prostate; SK-MEL-5 melanoma; UACC-62 melanoma; LOX IMVI melanoma; SK-MEL-28 melanoma.
Holding throughout (experiment): NCI-60 one-dose screen, 48 h (100 = growth as untreated, 0 = no growth, -100 = all killed)
Common to all, as to conditions: 10 µM unless noted

Each structure is given as a SMILES string. Compounds without any hit were thinned out: in the full panel of roughly 83,000, 20% have a hit.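 Single-concentration screen, 48 h exposure, 96-well plates. Endpoint: percent growth. Below 10 = active.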 A number with no mark means an inactive call. Active and inactive are the calls of the source.

With `COc1cc(NC(=O)CSc2nnc(-c3ccc(-c4nc5ccc(Cl)cc5[nH]4)cc3)o2)cc(OC)c1OC`, the growth with HCT-15 colon was 25.6%; in the assay with HT29 colon, 51.3%; in the assay with SNB-75 CNS it was 36.8%; in the assay on SNB-19 CNS, 49.3%; with U251 CNS it was 32.8%; with PC-3 prostate it was 52.3%. For the same compound, the growth in the assay on SK-MEL-5 melanoma was 5.22% (active); in the assay on UACC-62 melanoma, 28.4%; in the assay with LOX IMVI melanoma, 32.2%; with SK-MEL-28 melanoma it was 49.1%.

On to `CCOc1ccccc1[C@H]1C(C(=O)c2ccc(Cl)cc2)C2(N[C@@H]1c1ccccc1)C(=O)Nc1ccccc12` (stereo not given in full), for which the growth in the assay with HCT-15 colon was 7.49% (active); in the assay with HT29 colon it was -0.161% (active); in the assay with SNB-75 CNS, 46.9%; with SNB-19 CNS, 27%; in the assay with U251 CNS it was 29.9%; with PC-3 prostate, 7.19% (active). For the same compound, the growth with SK-MEL-5 melanoma is -90.7% (active); in the assay with UACC-62 melanoma, -4.32% (active); with LOX IMVI melanoma, -48.1% (active); in the assay on SK-MEL-28 melanoma, 40.8%.

For `O=C(c1ccc(O)cc1)C1[C@H](c2ccccc2Br)[C@@H](c2ccccc2)NC12C(=O)Nc1ccccc12` (stereo not given in full), the growth with HCT-15 colon is 34.7%; in the assay with HT29 colon, -7.42% (active); in the assay with SNB-75 CNS it was 36.8%; in the assay on SNB-19 CNS, 58.5%; in the assay with U251 CNS, 7.5% (active); in the assay with PC-3 prostate, 18.2%. Further, the growth in the assay on SK-MEL-5 melanoma was 28.1%; with UACC-62 melanoma, 31.9%; in the assay with LOX IMVI melanoma, 5.24% (active); in the assay with SK-MEL-28 melanoma it was 59.3%.

Regarding `COc1ccc(NC(=O)Cn2c(/C=C/c3ccc([N+](=O)[O-])cc3)nc3ccccc3c2=O)cc1`, the growth with HCT-15 colon is 73.7%; with HT29 colon, 85.5%; with SNB-75 CNS, -32.7% (active); in the assay with SNB-19 CNS, 32.2%; in the assay on U251 CNS, 32.2%; in the assay on PC-3 prostate, 89.7%. The growth with SK-MEL-5 melanoma was 52.6%; in the assay with UACC-62 melanoma, 73.2%; in the assay on LOX IMVI melanoma it was 61.5%; with SK-MEL-28 melanoma, 80.8%.

`Oc1cncc(-c2ccc3ncnc(N4CCc5cc(F)c(Cl)cc54)c3c2)c1`: the growth was 66.3% with HCT-15 colon; 57.8% in the assay on HT29 colon; 25.6% in the assay on SNB-75 CNS; 38.6% in the assay on SNB-19 CNS; 39.1% in the assay with U251 CNS; 57.4% in the assay on PC-3 prostate. The growth was 78.5% in the assay on SK-MEL-5 melanoma, 71.8% in the assay on UACC-62 melanoma, 38.8% in the assay on LOX IMVI melanoma and 77.6% with SK-MEL-28 melanoma.

As for `Cc1nn(-c2ccccc2)c2nc(C)n(C(=O)N/N=C/c3ccccc3)c(=O)c12`, the growth with HCT-15 colon was 107%; in the assay on HT29 colon it was 106%; in the assay on SNB-75 CNS it was 62.3%; in the assay on SNB-19 CNS, 87%; in the assay with U251 CNS, 95.5%; in the assay with PC-3 prostate it was 92.7%. The growth is 103% with SK-MEL-5 melanoma, 92.6% with UACC-62 melanoma, 96.8% with LOX IMVI melanoma and 105% with SK-MEL-28 melanoma.

For `COc1ccc(C(=O)NNC(=O)CSc2nc3sc4c(c3c(=O)n2-c2ccc(Cl)cc2)CCCC4)cc1`, the growth in the assay on HCT-15 colon was 76.3%; with HT29 colon, 91.2%; in the assay with SNB-75 CNS, 44.5%; in the assay with SNB-19 CNS it was 63.3%; in the assay with U251 CNS it was 42.3%; in the assay with PC-3 prostate, 80.6%. For the same compound, the growth is 46.8% in the assay on SK-MEL-5 melanoma, 26.1% in the assay with UACC-62 melanoma, 55.5% with LOX IMVI melanoma and 72.5% with SK-MEL-28 melanoma.

For the compound `CC(C)CN1C(=O)/C(=C\C(=O)c2cc3ccccc3oc2=O)c2ccccc21`, the growth in the assay on HCT-15 colon is 45.3%; with HT29 colon, 114%; with SNB-75 CNS, 82.6%; in the assay with SNB-19 CNS, 100%; in the assay with U251 CNS, 106%; with PC-3 prostate, 96.6%. In addition, the growth with SK-MEL-5 melanoma was 97%; with UACC-62 melanoma, 83.2%; in the assay with LOX IMVI melanoma, 85.7%; in the assay with SK-MEL-28 melanoma, 90.1%.

Turning to `NS(=O)(=O)c1ccc(Nc2nc(N/N=C/c3cc(Br)c(O)c(Br)c3)nc(Nc3ccccc3)n2)cc1`, the growth in the assay on HCT-15 colon was 80.5%; in the assay with HT29 colon, 32.1%; in the assay on SNB-75 CNS, 25.7%; in the assay with SNB-19 CNS it was 14.9%; with U251 CNS, 27.6%; in the assay with PC-3 prostate, 57.7%. The growth in the assay on SK-MEL-5 melanoma was -26.6% (active); in the assay with UACC-62 melanoma, -26.6% (active); with LOX IMVI melanoma it was -23.5% (active); in the assay with SK-MEL-28 melanoma, 34.4%.

As to `Oc1ccc(F)c(Nc2nc(SCCN3CCOCC3)nc3c2cnn3CC(Cl)c2ccc(Br)cc2)c1` (stereo not given), the growth in the assay on HCT-15 colon is 1.07% (active); in the assay on HT29 colon, 8.07% (active); with SNB-75 CNS it was 15.2%; in the assay with SNB-19 CNS, 46.1%; in the assay with U251 CNS it was 21.9%; in the assay with PC-3 prostate, 7.79% (active). The growth in the assay on SK-MEL-5 melanoma was 18.1%; in the assay with UACC-62 melanoma, 20.8%; with LOX IMVI melanoma it was -17.8% (active); in the assay with SK-MEL-28 melanoma, 21%.

In the case of `Cc1ccc(C2CC(c3ccc(S(=O)(=O)NCCNc4nc(N(C)C)nc(N5CCOCC5)n4)cc3)=Nc3c(N)nc(N)nc3N2)cc1` (stereo not given), the growth in the assay with HCT-15 colon is 44.5%; in the assay on HT29 colon, 17.9%; in the assay on SNB-75 CNS, 59.5%; in the assay with SNB-19 CNS, 57.3%; in the assay with U251 CNS it was 50.6%; with PC-3 prostate, 27.9%. Besides, the growth in the assay with SK-MEL-5 melanoma was 34.5%; in the assay with UACC-62 melanoma, 71.1%; in the assay with LOX IMVI melanoma, 17.7%; with SK-MEL-28 melanoma it was 71.1%.

On to `CC1=C(C(=O)OCc2ccccc2)C(c2ccc(N(C)C)cc2)n2c(nc3ccccc32)N1` (stereo not given), for which the growth with HCT-15 colon was 71.4%; in the assay with HT29 colon it was 100%; in the assay with SNB-75 CNS it was 61.2%; with SNB-19 CNS, 86.2%; with U251 CNS, 90.4%; in the assay with PC-3 prostate, 80.8%. For the same compound, the growth in the assay with SK-MEL-5 melanoma was 71.7%; with UACC-62 melanoma, 42%; in the assay with LOX IMVI melanoma, 75.7%; in the assay with SK-MEL-28 melanoma, 79.9%.

`CN(C)c1ccc(/C=C/c2n(Cc3ccc4ccccc4c3)c3ccccc3[n+]2Cc2ccc3ccccc3c2)cc1`: the growth in the assay with HCT-15 colon was -84.4% (active); in the assay with HT29 colon it was -31.6% (active); with SNB-75 CNS it was -84.3% (active); in the assay with SNB-19 CNS, -92.5% (active); in the assay with U251 CNS, -67.5% (active); in the assay on PC-3 prostate it was -50.9% (active). Besides, the growth with SK-MEL-5 melanoma is -92.2% (active); with UACC-62 melanoma, -93.3% (active); in the assay with LOX IMVI melanoma it was -95.7% (active); with SK-MEL-28 melanoma it was -76% (active).

The values are drawn from PubChem BioAssay (NCI).
